Among the data in PubChem BioAssay (NCI) are growth inhibition values, retold here.

Molecules are shown by their SMILES. About 79,000 compounds went through this panel and 15% of them were active in at least one assay; those are over-represented in the sample as a whole. The source made the active and inactive calls. Rule as the data show it: active = growth inhibition above about 70%; inactive = the rest.

The nature of the assay: NCI Yeast Anticancer Drug Screen. Data for the bub3 strain (AID 167). The note with it: S. cerevisiae bub3 mutant strain, at 11.0 µM, active compounds read high. The procedure, abridged: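 Part of a panel of yeast mutants defective in DNA damage repair or cell cycle regulation. Each strain is grown with compound, and inhibition is calculated relative to solvent-treated cultures.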
For `Nc1ncc(-c2ccc(Br)cc2)s1`, the growth inhibition is -11% (inactive).

For `Cc1cc2cc3cc(C)c(N)cc3nc2cc1N`, the growth inhibition was 8% (inactive).

Turning to `CC12C(=O)OC(=O)C(c3ccccc31)c1ccccc12`, the growth inhibition was -8% (inactive).

Consider `c1ccc2c(OCC3CO3)cccc2c1` (configuration not stated), for which the growth inhibition was -11% (inactive).

Take `CCOC(=N)c1ccc(O)c(OC)c1`: the growth inhibition is 48% (inactive).

With `Nc1cc(N)c(N=Nc2cccc3c(S(=O)(=O)O)cccc23)cc1N=Nc1cc([N+](=O)[O-])ccc1O`, the growth inhibition is 10% (inactive).

Consider `COC(=O)Oc1cc(Cl)c(Cl)cc1Cl`, for which the growth inhibition is 1% (inactive).

On to `O=C(O)C1CC(c2ccccc2)=NN1c1ccccc1` (configuration not stated), for which the growth inhibition was -20% (inactive).

For `COc1cc([C@@H]2c3cc4c(cc3[C@@H](Nc3ccc(NC(=O)c5cc([N+](=O)[O-])cn5C)cc3)[C@H]3COC(=O)[C@H]23)OCO4)cc(OC)c1O`, the growth inhibition is 14% (inactive).

On to `O=C(O)c1ccccc1/C=N/N=C1c2ccccc2-c2ccccc21`, for which the growth inhibition was 9% (inactive).

Turning to `O=C1CC(=O)c2ccccc21`, the growth inhibition is 0% (inactive).

In the case of `Nc1ncnc2c1ncn2C1OC(CO)CC1O` (configuration not stated), the growth inhibition is 34% (inactive).
